In the library only some 2.5% were active in any assay of this set; here they are far more common.
MEKK2mut PB1 HTS = signal of MEK5 binding to mutant human MEKK2 PB1 domain | bead flow cytometry, Alexa488-MEK5 binding to MEKK2 mutant | 290,000 tested, 0.35% active | percent response, % at 10 µM; in the data active = percent response above about 24%, passing the limit was not always enough
MEKK2 WT-MEK5 = raises or lowers MEK5 binding to wildtype human MEKK2 PB1 domain. Q9Y2U5. bead flow cytometry, Alexa488-MEK5 binding to MEKK2 WT; actives lie on both sides. 290,000 tested, 1.1% active. binding response (% of control), % at 10 µM; in the data active = binding response below about 67% or above about 130%
Rce1 inh = yeast Ras-converting enzyme inhibition; Q03530; yeast membranes, quenched prenylated peptide cleavage fluorescence; calls only; 290,000 tested, 0.27% active; AID 2563;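 active = fall in fluorescence gain of 50% or more versus controls, with final raw signal at or below 3038400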;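 note: plate controls were neutral control wells for no effect and wells lacking membranes for full effect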
Target sequence (Q03530 whole entry, looked up): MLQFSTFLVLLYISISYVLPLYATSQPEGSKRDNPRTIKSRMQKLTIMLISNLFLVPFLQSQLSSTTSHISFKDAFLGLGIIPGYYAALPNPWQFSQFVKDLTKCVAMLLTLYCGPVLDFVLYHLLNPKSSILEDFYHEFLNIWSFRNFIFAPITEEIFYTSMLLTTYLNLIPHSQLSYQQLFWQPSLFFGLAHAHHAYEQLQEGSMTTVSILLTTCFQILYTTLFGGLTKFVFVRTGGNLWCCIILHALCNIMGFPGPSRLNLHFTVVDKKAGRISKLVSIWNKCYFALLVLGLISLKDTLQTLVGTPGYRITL
MEKK3 PB1 HTS = raises or lowers MEK5 binding to the human MEKK3 PB1 domain. Q99759. binding response (% of control), % at 10 µM. bead-based flow cytometry, Alexa488-MEK5 binding to MEKK3; actives lie on both sides; 0 = blocked by unlabeled MEK5, 100 = vehicle. 290,000 tested, 1.4% active;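 active = binding response more than 3 SD above or below the average of its plate-row segment, actives on both sides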;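 note: Alexa488 bead fluorescence after subtracting the streptavidin-only scavenger bead signal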
UBC13 inh = blocks human UBC13 polyubiquitin chain formation | 330,000 tested, 0.47% active | TR-FRET | inhibition, % at 20 µM | P61088; in the data active = inhibition above about 45%, passing the limit was not always enough
Target sequence (P61088 whole entry, looked up): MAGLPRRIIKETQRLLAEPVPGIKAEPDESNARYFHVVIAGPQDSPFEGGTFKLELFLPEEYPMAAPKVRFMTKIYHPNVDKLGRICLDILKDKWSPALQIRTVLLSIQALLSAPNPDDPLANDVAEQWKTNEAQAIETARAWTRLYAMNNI
Casp3 counter = counter-screen for UBC13 inhibitors: human caspase-3 inhibition | 1,400 tested, 4% active | shares compounds with UBC13 inh | inhibition, % at 20 µM | Recombinant caspase-3, Caspase-Glo 3/7 luminescence, 60 min;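 active = mean inhibition across replicates above about 26%, limit read from the data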;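 note: plate controls were DMSO with caspase-3 for no effect and DMSO wells lacking enzyme for full effect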
UBC13 confirm = confirmation of human UBC13 polyubiquitin inhibitors | UBC13 polyubiquitination, TR-FRET, biochemical | shares compounds with UBC13 inh | 1,400 tested, 68% active | inhibition, % at 10 µM | AID 488859; in the data active = inhibition above about 45%
The depositor's hits bear a star; i = inactive; nt = no result given; + = active, no number.

SMILES | MEKK2mut PB1 HTS | MEKK2 WT-MEK5 | Rce1 inh | MEKK3 PB1 HTS | UBC13 inh | Casp3 counter | UBC13 confirm
O=C(O)C1CCCCC1C(=O)NCCc1ccncc1 (stereo unspecified) | 16 | 108 | i | 110 | 3 | nt | nt
C#CCOCCOCCOCCNc1nc(N2CCN(C(=O)CCCCCCCCCCNC(=O)[C@H](CCCCN)n3cc(C)nn3)CC2)nc(N2CCN(C(=O)CCCCCCCCCCNC(=O)[C@@H]([C@H](C)O)n3cc(C)nn3)CC2)n1 | nt | nt | nt | nt | 117* | -1 | 111*
O=C1N=NC(=O)N1c1ccccc1 | 7 | 103 | i | 101 | -3 | nt | nt
COCCn1c(SCC(=O)c2c(N)n(C3CC3)c(=O)[nH]c2=O)nnc1-c1cccc(C)c1 | nt | nt | nt | nt | -4 | nt | nt
CCCS(=O)(=O)c1ncc(Cl)c(C(=O)Nc2ccc(S(=O)(=O)Nc3ncccn3)cc2)n1 | 8 | 102 | i | 105 | 53* | -2 | 50*
CCOC(=O)N1CCc2c(sc(NC(=O)CN(CC)CC)c2C#N)C1 | -1 | 101 | i | 105 | 78* | -2 | 95*
COc1cccc(-c2sc3ccccc3c2-c2ccc(OCCN3CCCCC3)cc2)c1 | nt | nt | nt | nt | 69* | -2 | 62*
COc1cc(CN2CCNC(=O)C2CC(=O)N2CCCO2)cc(OC)c1 (stereo unspecified) | -11 | 91 | i | 98 | -9 | nt | nt
CC(C)Cn1c(=O)c(C(=O)Nc2ccccc2S(N)(=O)=O)c(O)c2ccccc21 | 6 | 99 | i | 102 | 69* | -3 | 2
CC(C)[C@H](CN1CCC[C@H]1CN1C(N)=NC[C@@H]1Cc1ccccc1)N1C[C@@H](Cc2ccccc2)N(CCc2ccc(Cl)c(Cl)c2)C1=N | nt | nt | nt | nt | 75* | 3 | 76*
CCOC(=O)c1c(NC(=O)CCN2CCOCC2)sc2c1CC(C)(C)OC2 | 8 | 114 | i | 113 | 2 | nt | nt
CCOC(=O)c1cccc(Nc2nc(-c3cccnc3)nc3ccccc23)c1 | nt | nt | i | nt | 60* | -4 | 70*
COc1cc2sc(-c3ccc(S(C)(=O)=O)cc3)c(C(=O)NCc3ccc(C)o3)c2cc1OC | nt | nt | nt | nt | 46* | 5 | 42
NC(=O)CC(NC(=O)Cc1ccc(Br)cc1)c1ccc(N2CCc3ccccc3C2)c([N+](=O)[O-])c1 (stereo unspecified) | -3 | 104 | i | 104 | 30 | nt | nt
CC(=O)c1ccc(Sc2ccc(C(C)=O)cc2)cc1 | -2 | 88 | i | 87 | 45* | 4 | 32
CCOC(=O)c1ccccc1NC(=O)COC(=O)CCC1CCCC1 | nt | nt | nt | nt | 6 | nt | nt
C#CCOCCOCCOCCNc1nc(N2CCN(C(=O)[C@H]([C@@H](C)CC)n3cc(CCCCN)nn3)CC2)nc(N2CCN(C(=O)[C@H](CCCCN)n3cc(CC(C)O)nn3)CC2)n1 (stereo partly specified) | nt | nt | nt | nt | 20 | nt | nt
O=C(CN(CCc1ccccc1)C(=O)c1csnn1)NCc1ccc(F)cc1 | 8 | 102 | i | 104 | -1 | nt | nt
CCCCCOc1ccc(Br)cc1/C(C)=N/NC1=NCCN1 | 4 | 126 | i | 98 | 58* | -3 | 64*
NC[C@@H]1O[C@H](C23CC4CC(CC(C4)C2)C3)Cc2c1ccc(O)c2O | 10 | 130 | i | 107 | 55* | -1 | 54*
C#CCOCCOCCOCCNc1nc(N2CCN(C(=O)CCCCCCCCCCNC(=O)[C@H](CCCCN)n3cc(CCO)nn3)CC2)nc(N2CCN(C(=O)CCCCCCCCCCNC(=O)[C@H](CCCCN)n3cc(CCCC(=O)O)nn3)CC2)n1 | nt | nt | nt | nt | 117* | 2 | 111*
O=c1c2cc(N3CCOCC3)ccc2[nH]c(=S)n1CCN1CCCC1 | 2 | 101 | i | 101 | -2 | nt | nt
CCCn1c(Cc2ccccc2)nnc1SC(C)C(=O)NC1CC1 (stereo unspecified) | nt | nt | nt | nt | 12 | nt | nt
CCc1cccc2c(C(=O)C(NC(C)CC)c3ccccc3)c[nH]c12 (stereo unspecified) | 8 | 113 | i | 102 | 79* | 1 | 101*
Fc1cccc2sc(Nc3nc4c(F)cccc4s3)nc12 | -2 | 103 | i | 102 | -6 | nt | nt
SMILES | MEKK2mut PB1 HTS | MEKK2 WT-MEK5 | Rce1 inh | MEKK3 PB1 HTS | UBC13 inh | Casp3 counter | UBC13 confirm
COc1ccccc1C(=O)NC(=S)/C=C1/N(C)c2ccccc2C1(C)C | -1 | 94 | i | 103 | -32 | nt | nt
O=C(CSc1n[nH]c(=O)n1Cc1ccco1)N1CCOCC1 | -3 | 100 | i | 97 | 2 | nt | nt
CC(=O)O[C@H]1[C@@H](O)[C@H](O)[C@H](Oc2c(O)c(C)c3c4c2[C@@H](C)CC[C@@H]4[C@@H](C)C[C@H]3C=C(C)C)O[C@H]1C | nt | nt | nt | nt | 52* | -2 | 32
CCOC(=O)c1c(CN2CCN(c3ccccc3)CC2)oc2ccc(O)cc12 | 10 | 102 | i | 103 | 91* | -3 | 83*
COc1cc(/C=C/c2cc[n+](C)cc2)ccc1OCC(=O)Nc1ccc(Cl)c(Cl)c1 | 75* | 237* | i | 111 | 103* | -1 | 116*
O=C(/C=C/c1ccc2c(c1)OCO2)Nc1nc(-c2ccccc2)cs1 | -6 | 97 | i | 102 | -5 | nt | nt
COc1ccc(NC(=O)[C@H](C)NC(=O)[C@@H]2Cc3ccccc3CN2C(=O)OC(C)(C)C)cc1 | 5 | 103 | i | 102 | -12 | nt | nt
O=C(NCCCN1CCN(c2ccccc2)CC1)C1CCCN(c2ncnc3c2nc2n3CCCCC2)C1 (stereo unspecified) | 7 | 106 | i | 102 | 80* | -5 | 101*
Cn1c2ccc(Cl)cc2c2nc3ccccc3nc21 | -6 | 83 | i | 103 | 49* | 0 | 7
Cc1[nH]c(=S)c(C#N)c2c1CCCC2 | -10 | 103 | i | 101 | 2 | nt | nt
C#CCOCCOCCOCCNc1nc(N2CCN(C(=O)[C@H](CO)n3cc([C@@H](N)C(C)C)nn3)CC2)nc(N2CCN(C(=O)[C@H](CCCCN)n3cc([C@@H](N)[C@H](C)CC)nn3)CC2)n1 | nt | nt | nt | nt | 84* | -3 | 59*
CN(Cc1ccccc1)C(=O)CCSc1nc(-c2ccc3c(c2)OCO3)cc(C(F)(F)F)n1 | 3 | 106 | i | 96 | 46* | -2 | 42
Cc1ccnc(SCC(=O)N2CCN(c3ccccc3)CC2)n1 | 3 | 99 | i | 88 | -7 | nt | nt
O=C(c1ccncc1)N1CCc2ccccc2C1 | -3 | 98 | i | 101 | 3 | nt | nt
CN(C)CCCN1C(=O)c2cc3ccccc3cc2C1=O | 14 | 115 | i | 111 | 2 | nt | nt

Compound activity: PubChem BioAssay, several laboratories
